# In PubChem BioAssay (Tox21):
# Results filed as inconclusive are left out. Values without a mark were called inactive. Activity calls are given as the source filed them. Calls come from the whole dose curve; as a rule, active = well fitted cell-killing curve with a large enough effect in the repeat runs; inconclusive = weak or mixed curves, or effect the other way; inactive = flat fitted curve, though single readings scatter.
# Assay: cAMP Responsive Elements (CRE) small molecule agonists, cell-based qHTS assay: qHTS cell viability counter screen (AID 2060914);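 note: viability read after 3 h of compound exposure; nearly all actives have a fitted effect of over 50% in size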
# Details: CRE-bla HEK293T viability, CellTiter-Glo luminescence, 5 h; series mostly up to 92.4 µM; activity change, negative = cytotoxicity: at the top concentration
# Excerpt: National Center for Advancing Translational Sciences [NCATS]
# Division of Preclinical Innovation [DPI]
# U.S. Environmental Protection Agency [EPA]
# National Institutes of Environmental Health Sciences [NIEHS]
# National Toxicology Program [NTP]
# U.S. Food and Drug Administration [FDA]
# CREB (cyclic-AMP Responsive Element Binding Protein) is a cellular transcription factor. It binds to certain DNA sequences called cAMP Responsive Elements (CRE) and regulates the transcription of the genes. […] This cell line can be used to find agonists/antagonists of the cyclic AMP signaling pathway. The activation of the report gene under culture conditions can be detected by fluorescence intensity. This cell line has been used to screen the Tox21 10K compound library to identify agonists that induce oxidative stress. The cytotoxicity of the Tox21 compound library against the CRE-bla cell line was tested in parallel by measuring the cell viability using CellTiter-Glo assay (Promega, Madison, WI) in the same wells.
# Tox21 Assay Protocol Summary:
# CRE-bla Hek 293T cells were suspended in assay medium (DMEM containing 10% dialyzed FBS, 0.1 mM NEAA, 1 mM sodium pyruvate and 25 mM HEPES) and dispensed at 2,000 cells/5 uL /well into 1536-well black wall/clear bottom plates using a Multidrop Combi (ThermoFisher Scientific, Waltham, MA) dispenser. After the assay plates were incubated at 37 C/5% CO2 for 18 hrs, 23 nL of compounds dissolved in DMSO, positive controls or DMSO only was transferred to the assay plate by a pintool workstation (Kalypsys, San Diego, CA). After the plates were incubated at 37 C/5% CO2 for 3 hrs, 1 uL of LiveBLAzer B/G FRET substrate (Invitrogen, Carlsbad, CA) was added to each well using Bioraptr Flying Reagent Dispenser (FRD, Aurora Discovery, San Diego, CA). The plates were incubated at room temperature for 2 h, then fluorescence intensities were measured using an Envision plate reader (PerkinElmer, Shelton, CT) at Excitation 405nm, Emission 460nm and 530nm. The % activity was determined from the ratio of 460nm/530nm. For cell viability readout that measures cytotoxicity, 4 uL /well of CellTiter-Glo reagent was added into the assay plates using Bioraptr FRD. After 30 min incubation at room temperature, the luminescence intensity in the assay plates was measured using a ViewLux (PerkinElmer, Shelton, CT) plate reader.
# % is set by controls: 0 for no effect and ±100 for the full control effect; potency is the fitted concentration of half-maximal effect.
SMILES,"activity change, negative = cytotoxicity",Potency
CC1(C)S[C@@H]2[C@H](NC(=O)Cc3ccccc3)C(=O)N2[C@H]1C(=O)O (tested in a mixture with another compound),12.8% [at 42.5 µM],–
Cc1oc(-c2ccccc2)nc1CCOc1cccc2c1ccn2CCC(=O)O,-1.07%,–
O=C(O)C(S)C(S)C(=O)O (stereo not given),-1.55% [at 42.5 µM],–
Cc1ncc(CSSCc2cnc(C)c(O)c2CO)c(CO)c1O,11.8% [at 42.5 µM],–
CCOC(=O)[C@H](CCc1ccccc1)N[C@@H](C)C(=O)N1[C@H](C(=O)O)C[C@@H]2CCC[C@@H]21,-2% [at 42.5 µM],–
NC(=O)CC[C@@H](N)C(=O)O,-6.07% [at 42.5 µM],–
c1cnc2cc3c(cc2n1)C1CNCC3C1,10.4% [at 42.5 µM],–
CCCCCCCCOC(=O)c1ccc(O)cc1,–,inactive
O=Cc1ccccc1[N+](=O)[O-],4.63%,–
OCC(O)CO,–,inactive
COc1cc2c(cc1OC)C(=O)CC2,0.195% [at 42.5 µM],–
CCCCCNCCCCC,–,inactive
Cc1ccc2c(n1)Oc1ccc(C(C)C(=O)OCC(=O)N(C)C)cc1C2 (stereo not given),–,inactive
CC1(C)C2=CCCC(C)(C)[C@]23CC[C@H]1C3,-21.3%,–
OCCc1ccccn1,6.95%,–
O=C(Nc1ccc(Cl)cc1)Nc1ccc(Cl)c(C(F)(F)F)c1,–,23.7 µM (active)
CCC(Cl)CC(Cl)C(Cl)C(Cl)C(Cl)C(C)Cl (stereo not given),-0.221% [at 18.9 µM],–
OCCN(CCO)c1nc(N2CCCCC2)c2nc(N(CCO)CCO)nc(N3CCCCC3)c2n1,-2.69% [at 42.5 µM],–
O=c1[nH]c(=O)c2cn[nH]c2[nH]1,-9.98%,–
COc1ccc(/C(C)=C/C(=O)O)c(OC)c1,6.27% [at 42.5 µM],–

SMILES,"activity change, negative = cytotoxicity",Potency
CCc1cccc(CC)c1N(COC)C(=O)CS(=O)(=O)O,-7.18%,–
CC/C(=C(/c1ccc(O)cc1)c1ccc(OCCN(C)C)cc1)c1ccccc1,10.1% [at 42.5 µM],–
O=Cc1ccccc1Cl,1.23%,–
O=C1Cc2cc(CCN3CCN(c4nsc5ccccc45)CC3)c(Cl)cc2N1,7.82% [at 42.5 µM],–
CCOC(=O)[C@H](CCc1ccccc1)N[C@@H](C)C(=O)N1Cc2ccccc2C[C@H]1C(=O)O,–,inactive
C/C=C(\C)C#N,1.2%,–
O=C1NC(c2ccccc2)(c2ccccc2)C(=O)N1COP(=O)(O)O,-0.0544% [at 42.5 µM],–
O=C(Cl)c1cc(Cl)cc(Cl)c1,4.73%,–
C=CCOc1nc(OCC=C)nc(OCC=C)n1,-15.6%,–
CNCCC(Oc1ccccc1OC)c1ccccc1 (stereo not given),-6.43% [at 42.5 µM],–
Cc1ccc(C=O)cc1C,-0.424%,–
O=C(O)c1ccc(S(=O)(=O)O)cc1C(=O)O,-27%,–
CC(C)CC(O)Cc1ccccc1 (stereo not given),2.85%,–
CCOc1ccccc1C(N)=O,–,inactive
COC(=O)c1cc(Cl)ccc1OC,7.49% [at 42.5 µM],–
COC(=O)CCCCCCCCC(=O)OC,9.56%,–
Cc1cccc2c1ccc1ccccc12,3.67%,–
CCCCCCCCC(=O)Cl,-5.67%,–
CCCC(=O)OC(=O)CCC,0.905%,–
C=CCOc1c(Br)cc(C(C)(C)c2cc(Br)c(OCC=C)c(Br)c2)cc1Br,-16.1% [at 42.5 µM],–
